Consider 13 compounds from PubChem BioAssay (EPA / NIEHS).

The structures appear in SMILES notation. The source made the active and inactive calls. Rule for the calls: active = hit-call score of the fitted dose curve at least 0.9, where 1 is the maximum; inactive = score below 0.9.

The nature of this experiment: CEETOX_H295R_ESTRONE: CeeTox H295R High-throughput Steroidogenesis Assay for Estrone (AID 2283441).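 For AC50: human adrenal H295R cells prestimulated with forskolin for two days.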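 Note: estrone secreted into medium measured by LC-MS/MS after dansyl derivatization.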 To be noted: actives raise or lower the signal. The method, then: CEETOX_H295R is a cell-based, multiplexed-readout assay that uses H295R, a human adrenal gland cell line, with measurements taken at 48 hours after chemical dosing in a 96-well plate.CEETOX_H295R_ESTRONE is one of 23 assay component(s) measured or calculated from the CEETOX_H295R assay. It is designed to make measurements of hormone induction, a form of inducible reporter, as detected with absorbance signals by HPLC-MS-MS technology.Data from the assay component CEETOX_H295R_ESTRONE was analyzed into 1 assay endpoint. This assay endpoint, CEETOX_H295R_ESTRONE, was analyzed with bidirectional fitting relative to DMSO as the negative control and baseline of activity. Using a type of inducible reporter, gain or loss-of-signal activity using HPLC-MS-MS was used to understand synthesis of Estrone in H295R cell line at 48hr of chemical exposure. To generalize the intended target to other relatable targets, this assay endpoint is annotated to the steroid hormone intended target family, where the subfamily is estrogens.
Cell culture and media preparation procedures were conducted in accordance with OECD Test No. 456 guidelines, with minor modifications. H295R cells (ATCC CRL-2128) were expanded for 5 passages and frozen in batches in liquid nitrogen. Prior to the steroidogenesis assay, H295R cells were thawed and passed at least 4 times. The maximum passage was 10. […] After seeding cells into 96-well plates at 50-60% confluency, cells were allowed to adhere overnight. Prior to chemical testing, culture medium was replaced with 175 uL medium containing 10 uM forskolin to stimulate steroidogenesis for 48 hours. Following prestimulation, forskolin medium was replaced with medium containing test chemical solubilized in DMSO (ensuring a final concentration of 0.1% DMSO). Test chemicals were incubated for 48 hours, then the medium was removed and split into 2 vials containing approximately 75uL each, and stored at -80 C prior to hormone analysis. For steroid quantification, media samples were shipped to OpAns, LLC (Durham, NC) on dry ice, and samples were thawed to room temperature prior to liquid-liquid extraction. Steroid hormones were extracted from media samples using methyl tertbutyl ether (MTBE). An extra derivatization with dansyl chloride was included for estrogen (estrone and estradiol) detection only. Steroid hormones were separated by HPLC, eluted using a reverse phase C18 gradient with electrospray positive ionization, followed by quantification by tandem mass spectrometry (MS/MS). Data were acquired on a MassHunter Workstation Acquisition version B03.01 (Agilent Technologies, Inc.) and processed using MassHunter Quantitative Analysis for QQQ. Accuracy was determined for each hormone analyte from 3 standards to determine upper and lower limits of quantification (ULOQ and LLOQ, respectively) using a 7-point standard curve. Precision and accuracy of the extraction and quantification methods were calculated as the percent relative standard deviation (%RSD) of the spiked standards and percent spiked standard recovered, respectively. The goal was to achieve 100% accuracy (i.e., recover all spiked-in standard at quantification with minimal loss during run time) and good precision (i.e., have %RSD <15% to ensure reproducibility). Test medium was removed following chemical exposure, and cell viability was evaluated in the same wells by MTT. MTT procedures were as follows: after removal of test medium, 500 uL of 0.5 mg/ml of 3-[4,5-dimethylthiazol-2-y]2,5-diphenyltetrazoliumbromide solution was added to the cells. Following a 4-hour incubation at 37 C and 5% CO2 to allow formazan-crystal formation, the MTT solution was removed and blue formazan salt crystals were solubilized using 500uL anhydrous isopropanol with shaking for 20 minutes. Absorbance was read at 570 and 650nm using a Packard Fusion microplate reader. Background correction of absorbance units was used to determine percent change relative to controls. […] […]
In the case of `NS(=O)(=O)C(F)(F)C(F)(F)C(F)(F)C(F)(F)C(F)(F)C(F)(F)C(F)(F)C(F)(F)F`, the outcome was inactive. With `C[C@]12CCC(=O)C=C1CC[C@@H]1[C@@H]2CC[C@]2(C)C(=O)CC[C@@H]12`, the compound was called inactive. For the compound `O=C(NC(=O)c1c(F)cccc1F)Nc1cc(Cl)c(OC(F)(F)C(F)F)c(Cl)c1`, the compound was classed as inactive.

`CC#Cc1cc(C)nc(Nc2ccccc2)n1`: the compound was called inactive. `Cc1cccc(C)c1N`: the call was inactive. The same measure, in the same setting: next, `Clc1ccc(C(c2ccccc2Cl)C(Cl)(Cl)Cl)cc1` (stereo not drawn): “inactive”. As for `Cc1cc(O)ccc1Cl`, the compound was called inactive. On to `Cc1ccc(O)c(C)c1`, for which the call was inactive.

On to `Oc1ccc(Cl)cc1Cl`, for which the AC50 was 24.4 µM (active). On to `CCC(=O)O[C@H]1CC[C@H]2[C@@H]3CCC4=CC(=O)CC[C@]4(C)[C@H]3CC[C@]12C`, for which the AC50 is 1.31 µM (active). Consider `N#Cc1ccc(N(CC(N)=O)CC(F)(F)F)cc1C(F)(F)F`, for which the result was inactive.

On to `Nc1ccc(-c2ccc(N)cc2)cc1`, for which the compound was called inactive. Consider `Cc1cc2c3c(c1)C(c1ccccc1)=N[C@@H](NC(=O)c1ccncc1)C(=O)N3CC2`, for which the compound was classed as inactive.
